Legend:
Experiment in all cases: DAPPL (digital affinity profiling via proximity ligation, sequencing); 10 mM Tris-HCl pH 7.5, 50 mM NaCl, 1 mM DTT, 4% glycerol, room temperature, 30 min; GST-TFs on glutathione beads, 16-mer random dsDNA library, 0.1% formaldehyde crosslink after washing; high values mean tight binding
FEV = molecular target: T1, FEV (Homo sapiens, UniProt Q99581 1-238); conditions: protein: recombinant; tags: N-terminal GST; dsDNA, one strand shown
T1 sequence: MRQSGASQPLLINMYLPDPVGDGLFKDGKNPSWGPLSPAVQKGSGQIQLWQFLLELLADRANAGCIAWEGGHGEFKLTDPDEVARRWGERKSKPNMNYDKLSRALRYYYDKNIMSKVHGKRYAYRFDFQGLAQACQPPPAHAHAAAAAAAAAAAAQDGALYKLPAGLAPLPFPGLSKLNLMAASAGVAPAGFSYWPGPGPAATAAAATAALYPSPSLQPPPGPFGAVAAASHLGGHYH
Outline: (§1)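 Sequencing on an Illumina NextSeq500 followed washing, crosslinking with 0.1% formaldehyde, proximity ligation (BsaI/T4 ligase, 1 h, 37 °C) and PCR amplification of pools that had been incubated for 30 min at room temperature with 200 nmole of a random double-stranded 16-mer DNA library in Tris/NaCl/DTT/glycerol buffer. Each pool held DNA-barcoded human transcription factors, expressed in yeast as GST fusions and captured on glutathione beads, plus a tag-only sample. Binding signal is a hexamer's read frequency for a factor divided by its frequency in the tag-only sample.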

ETV5 = ETV5 (Homo sapiens, UniProt P41161 1-510); conditions: protein: recombinant; tags: N-terminal GST; dsDNA, one strand shown
Outline: as §1

HSF1 = HSF1 (Homo sapiens, UniProt Q00613 1-529); conditions: protein: recombinant; tags: N-terminal GST; chain copies: 3; dsDNA, one strand shown
Outline: as §1

SPIC = molecular target: T2, SPIC (Homo sapiens, UniProt Q8N5J4 1-248); conditions: protein: recombinant; tags: N-terminal GST; dsDNA, one strand shown
T2 sequence: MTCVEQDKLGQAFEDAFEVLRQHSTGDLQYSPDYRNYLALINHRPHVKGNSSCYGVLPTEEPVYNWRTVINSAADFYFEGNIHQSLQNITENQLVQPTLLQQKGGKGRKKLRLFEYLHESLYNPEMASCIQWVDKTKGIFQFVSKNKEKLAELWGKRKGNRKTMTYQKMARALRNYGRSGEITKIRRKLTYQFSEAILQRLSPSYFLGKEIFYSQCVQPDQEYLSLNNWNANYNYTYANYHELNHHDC
Outline: as §1

ELF4 = ELF4 (Homo sapiens, UniProt Q99607 1-663); conditions: protein: recombinant; tags: N-terminal GST; dsDNA, one strand shown
Outline: as §1

ELK4 = molecular target: T3, ELK4 (Homo sapiens, UniProt P28324-2 1-405); conditions: protein: recombinant; tags: N-terminal GST; dsDNA, one strand shown
T3 sequence: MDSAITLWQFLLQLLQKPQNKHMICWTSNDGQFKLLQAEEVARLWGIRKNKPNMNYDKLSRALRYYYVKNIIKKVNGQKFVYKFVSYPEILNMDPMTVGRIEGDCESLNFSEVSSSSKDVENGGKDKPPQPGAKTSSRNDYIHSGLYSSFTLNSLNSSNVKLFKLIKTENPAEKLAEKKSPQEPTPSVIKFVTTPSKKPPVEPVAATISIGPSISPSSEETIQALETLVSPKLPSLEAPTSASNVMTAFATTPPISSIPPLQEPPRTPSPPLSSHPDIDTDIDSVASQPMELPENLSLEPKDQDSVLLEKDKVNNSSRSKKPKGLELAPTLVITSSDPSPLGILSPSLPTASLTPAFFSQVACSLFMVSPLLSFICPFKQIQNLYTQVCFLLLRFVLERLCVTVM
Outline: as §1

ETV2 = molecular target: T4, ETV2 (Homo sapiens, UniProt O00321 1-342); conditions: protein: recombinant; tags: N-terminal GST; dsDNA, one strand shown
T4 sequence: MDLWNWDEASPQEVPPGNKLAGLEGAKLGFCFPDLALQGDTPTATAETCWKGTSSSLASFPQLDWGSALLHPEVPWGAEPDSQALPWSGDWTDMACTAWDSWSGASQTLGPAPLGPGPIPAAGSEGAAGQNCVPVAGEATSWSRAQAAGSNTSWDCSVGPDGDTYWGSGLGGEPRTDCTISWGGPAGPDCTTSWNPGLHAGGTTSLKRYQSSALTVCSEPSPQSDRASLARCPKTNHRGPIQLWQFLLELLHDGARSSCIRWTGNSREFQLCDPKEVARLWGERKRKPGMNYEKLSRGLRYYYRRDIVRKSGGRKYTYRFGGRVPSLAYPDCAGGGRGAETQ
Outline: as §1

ELF3 = molecular target: T5, ELF3 (Homo sapiens, UniProt P78545 1-371); conditions: protein: recombinant; tags: N-terminal GST; dsDNA, one strand shown
T5 sequence: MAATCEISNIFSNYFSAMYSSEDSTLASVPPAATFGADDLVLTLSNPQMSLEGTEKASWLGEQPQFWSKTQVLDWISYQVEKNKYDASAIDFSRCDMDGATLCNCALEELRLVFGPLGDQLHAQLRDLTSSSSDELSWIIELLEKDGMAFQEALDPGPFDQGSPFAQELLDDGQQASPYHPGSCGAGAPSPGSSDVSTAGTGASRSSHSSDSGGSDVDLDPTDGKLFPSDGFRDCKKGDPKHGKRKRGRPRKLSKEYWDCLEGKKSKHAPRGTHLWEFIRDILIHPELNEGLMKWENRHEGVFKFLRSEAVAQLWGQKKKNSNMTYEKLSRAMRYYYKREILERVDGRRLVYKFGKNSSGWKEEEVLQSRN
Outline: as §1

CRX = CRX (Homo sapiens, UniProt O43186 1-299); conditions: protein: recombinant; tags: N-terminal GST; dsDNA, one strand shown
Outline: as §1

ETV1 = ETV1 (Homo sapiens, UniProt P50549 1-477); conditions: protein: recombinant; tags: N-terminal GST; dsDNA, one strand shown
Outline: as §1

ERF = molecular target: T6, ERF (Homo sapiens, UniProt P50548 1-548); conditions: protein: recombinant; tags: N-terminal GST; dsDNA, one strand shown
T6 sequence: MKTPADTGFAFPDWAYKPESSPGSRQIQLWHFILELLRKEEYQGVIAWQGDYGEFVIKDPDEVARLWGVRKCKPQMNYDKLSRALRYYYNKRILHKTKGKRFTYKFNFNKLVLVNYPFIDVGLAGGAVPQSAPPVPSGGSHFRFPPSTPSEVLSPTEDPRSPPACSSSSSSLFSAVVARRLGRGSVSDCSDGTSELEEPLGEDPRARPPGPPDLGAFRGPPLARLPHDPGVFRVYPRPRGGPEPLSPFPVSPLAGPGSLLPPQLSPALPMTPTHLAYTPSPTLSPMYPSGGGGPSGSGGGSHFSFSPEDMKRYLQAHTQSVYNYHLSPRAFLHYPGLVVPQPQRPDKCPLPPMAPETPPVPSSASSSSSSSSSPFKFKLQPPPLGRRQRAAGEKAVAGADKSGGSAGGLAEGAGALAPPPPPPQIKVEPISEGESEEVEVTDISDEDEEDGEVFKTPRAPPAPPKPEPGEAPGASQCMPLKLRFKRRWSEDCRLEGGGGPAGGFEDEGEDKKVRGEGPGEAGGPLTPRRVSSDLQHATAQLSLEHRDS
Outline: as §1

ETV3L = molecular target: T7, ETV3L (Homo sapiens, UniProt Q6ZN32 1-361); conditions: protein: recombinant; tags: N-terminal GST; dsDNA, one strand shown
T7 sequence: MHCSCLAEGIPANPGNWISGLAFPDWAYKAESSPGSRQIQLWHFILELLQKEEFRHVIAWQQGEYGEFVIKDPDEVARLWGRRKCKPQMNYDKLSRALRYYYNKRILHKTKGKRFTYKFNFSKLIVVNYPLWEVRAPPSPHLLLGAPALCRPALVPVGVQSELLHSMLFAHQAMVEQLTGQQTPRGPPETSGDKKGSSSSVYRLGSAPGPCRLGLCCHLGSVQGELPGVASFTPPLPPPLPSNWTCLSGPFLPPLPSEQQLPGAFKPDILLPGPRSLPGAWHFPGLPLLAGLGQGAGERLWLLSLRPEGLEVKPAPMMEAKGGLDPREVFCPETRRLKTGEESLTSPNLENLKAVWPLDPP
Outline: as §1

ETS2 = molecular target: T8, ETS2 (Homo sapiens, UniProt P15036 1-469); conditions: protein: recombinant; tags: N-terminal GST; dsDNA, one strand shown
T8 sequence: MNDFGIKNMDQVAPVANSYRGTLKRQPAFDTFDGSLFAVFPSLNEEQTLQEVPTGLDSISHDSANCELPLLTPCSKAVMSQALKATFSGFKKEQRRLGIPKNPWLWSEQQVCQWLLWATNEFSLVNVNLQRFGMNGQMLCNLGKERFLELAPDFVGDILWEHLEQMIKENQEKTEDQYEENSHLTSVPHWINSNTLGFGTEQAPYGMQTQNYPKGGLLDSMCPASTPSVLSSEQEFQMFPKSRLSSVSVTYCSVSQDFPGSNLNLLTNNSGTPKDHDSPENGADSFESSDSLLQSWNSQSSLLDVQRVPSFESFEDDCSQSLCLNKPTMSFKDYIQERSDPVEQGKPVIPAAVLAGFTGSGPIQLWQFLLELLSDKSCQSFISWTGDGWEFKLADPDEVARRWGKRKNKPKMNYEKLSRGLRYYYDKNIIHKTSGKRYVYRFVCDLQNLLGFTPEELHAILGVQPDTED
Outline: as §1

SPDEF = molecular target: T9, SPDEF (Homo sapiens, UniProt O95238 1-335); conditions: protein: recombinant; tags: N-terminal GST; dsDNA, one strand shown
T9 sequence: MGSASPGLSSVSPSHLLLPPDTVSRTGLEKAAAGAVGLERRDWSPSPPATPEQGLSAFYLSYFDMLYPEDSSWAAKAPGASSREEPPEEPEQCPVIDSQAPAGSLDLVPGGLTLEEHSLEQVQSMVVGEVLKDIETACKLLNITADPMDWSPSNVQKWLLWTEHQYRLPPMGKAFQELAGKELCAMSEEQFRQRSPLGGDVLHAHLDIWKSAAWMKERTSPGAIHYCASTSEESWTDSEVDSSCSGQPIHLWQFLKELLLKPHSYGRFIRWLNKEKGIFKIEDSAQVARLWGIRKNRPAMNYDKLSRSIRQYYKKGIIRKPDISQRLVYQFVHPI
Outline: as §1

ETV7 = molecular target: T10, ETV7 (Homo sapiens, UniProt Q9Y603 1-341); conditions: protein: recombinant; tags: N-terminal GST; dsDNA, one strand shown
T10 sequence: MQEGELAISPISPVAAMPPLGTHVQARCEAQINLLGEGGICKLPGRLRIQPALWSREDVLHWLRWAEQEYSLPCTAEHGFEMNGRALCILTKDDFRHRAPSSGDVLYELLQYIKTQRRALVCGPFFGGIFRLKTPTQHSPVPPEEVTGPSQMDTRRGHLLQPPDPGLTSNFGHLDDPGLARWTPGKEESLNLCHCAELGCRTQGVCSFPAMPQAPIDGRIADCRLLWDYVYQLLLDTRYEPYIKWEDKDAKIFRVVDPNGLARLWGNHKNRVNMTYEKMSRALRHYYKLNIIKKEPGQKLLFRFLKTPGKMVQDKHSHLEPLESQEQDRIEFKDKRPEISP
Outline: as §1

ELF5 = molecular target: T11, ELF5 (Homo sapiens, UniProt Q9UKW6-2 1-255); conditions: protein: recombinant; tags: N-terminal GST; dsDNA, one strand shown
T11 sequence: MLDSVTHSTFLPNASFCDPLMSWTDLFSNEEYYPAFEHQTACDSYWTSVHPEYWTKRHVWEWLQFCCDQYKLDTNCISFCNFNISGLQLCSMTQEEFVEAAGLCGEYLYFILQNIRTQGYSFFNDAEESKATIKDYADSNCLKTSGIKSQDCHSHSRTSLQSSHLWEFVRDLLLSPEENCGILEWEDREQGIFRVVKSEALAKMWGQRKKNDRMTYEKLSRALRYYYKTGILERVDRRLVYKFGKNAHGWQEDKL
Outline: as §1

ETV3 = molecular target: T12, ETV3 (Homo sapiens, UniProt P41162-2 1-143); conditions: protein: recombinant; tags: N-terminal GST; dsDNA, one strand shown
T12 sequence: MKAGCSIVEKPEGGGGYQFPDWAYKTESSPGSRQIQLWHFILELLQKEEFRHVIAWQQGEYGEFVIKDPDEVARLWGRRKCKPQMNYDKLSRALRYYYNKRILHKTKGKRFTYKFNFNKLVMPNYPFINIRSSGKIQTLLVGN
Outline: as §1

ETV6 = ETV6 (Homo sapiens, UniProt P41212 1-452); conditions: protein: recombinant; tags: N-terminal GST; dsDNA, one strand shown
Outline: as §1

Sequence of CRX (O43186 whole entry): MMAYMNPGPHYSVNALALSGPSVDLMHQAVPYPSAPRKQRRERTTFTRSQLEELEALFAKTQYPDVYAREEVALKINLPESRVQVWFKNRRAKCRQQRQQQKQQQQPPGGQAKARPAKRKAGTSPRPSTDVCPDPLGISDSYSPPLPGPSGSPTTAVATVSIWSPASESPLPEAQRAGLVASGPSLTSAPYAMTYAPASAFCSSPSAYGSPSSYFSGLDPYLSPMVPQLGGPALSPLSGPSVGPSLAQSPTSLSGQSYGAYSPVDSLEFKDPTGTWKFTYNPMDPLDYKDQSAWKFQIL
Sequence of ETV5 (P41161 whole entry): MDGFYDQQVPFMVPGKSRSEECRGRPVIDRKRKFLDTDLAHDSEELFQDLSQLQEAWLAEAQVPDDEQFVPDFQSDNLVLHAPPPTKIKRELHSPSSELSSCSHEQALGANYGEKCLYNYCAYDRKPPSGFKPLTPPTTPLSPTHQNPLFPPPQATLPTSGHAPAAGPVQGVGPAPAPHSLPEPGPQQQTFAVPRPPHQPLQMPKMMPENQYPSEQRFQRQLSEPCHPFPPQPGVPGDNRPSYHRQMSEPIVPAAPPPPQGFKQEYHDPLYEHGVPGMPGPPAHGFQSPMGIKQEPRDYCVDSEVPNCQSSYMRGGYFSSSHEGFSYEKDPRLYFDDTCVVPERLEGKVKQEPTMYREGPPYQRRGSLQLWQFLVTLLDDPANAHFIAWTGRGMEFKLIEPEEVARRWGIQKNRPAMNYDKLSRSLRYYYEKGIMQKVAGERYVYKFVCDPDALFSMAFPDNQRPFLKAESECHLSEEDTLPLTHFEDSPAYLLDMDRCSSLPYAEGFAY
Sequence of HSF1 (Q00613 whole entry): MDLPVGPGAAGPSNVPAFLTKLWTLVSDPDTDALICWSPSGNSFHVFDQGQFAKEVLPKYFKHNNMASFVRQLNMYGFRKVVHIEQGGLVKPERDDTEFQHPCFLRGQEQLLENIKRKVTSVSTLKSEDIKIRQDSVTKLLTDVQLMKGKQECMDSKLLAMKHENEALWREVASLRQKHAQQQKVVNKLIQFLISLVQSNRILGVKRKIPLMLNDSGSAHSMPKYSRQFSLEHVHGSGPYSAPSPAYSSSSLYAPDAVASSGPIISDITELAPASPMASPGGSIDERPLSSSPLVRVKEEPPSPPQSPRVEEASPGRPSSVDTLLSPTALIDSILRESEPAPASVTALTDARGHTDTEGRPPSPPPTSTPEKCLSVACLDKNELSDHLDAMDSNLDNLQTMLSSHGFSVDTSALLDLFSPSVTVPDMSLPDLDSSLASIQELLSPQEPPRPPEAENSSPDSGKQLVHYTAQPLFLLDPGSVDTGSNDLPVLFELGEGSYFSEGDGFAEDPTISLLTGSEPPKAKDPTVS
Sequence of ETV1 (P50549 whole entry): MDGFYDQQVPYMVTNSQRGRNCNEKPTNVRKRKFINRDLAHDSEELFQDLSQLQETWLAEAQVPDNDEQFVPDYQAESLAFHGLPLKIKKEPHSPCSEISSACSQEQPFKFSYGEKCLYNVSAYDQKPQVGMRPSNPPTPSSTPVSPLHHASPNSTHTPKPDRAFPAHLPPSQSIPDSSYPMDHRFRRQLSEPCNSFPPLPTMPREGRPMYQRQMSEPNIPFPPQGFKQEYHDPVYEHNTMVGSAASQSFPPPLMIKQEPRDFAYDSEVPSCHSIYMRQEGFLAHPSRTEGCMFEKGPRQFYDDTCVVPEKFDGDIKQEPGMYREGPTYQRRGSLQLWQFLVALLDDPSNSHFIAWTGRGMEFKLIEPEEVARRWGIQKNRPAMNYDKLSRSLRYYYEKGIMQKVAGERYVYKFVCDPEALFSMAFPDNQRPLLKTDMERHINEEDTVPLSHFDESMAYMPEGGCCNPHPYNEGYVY
Sequence of ETV6 (P41212 whole entry): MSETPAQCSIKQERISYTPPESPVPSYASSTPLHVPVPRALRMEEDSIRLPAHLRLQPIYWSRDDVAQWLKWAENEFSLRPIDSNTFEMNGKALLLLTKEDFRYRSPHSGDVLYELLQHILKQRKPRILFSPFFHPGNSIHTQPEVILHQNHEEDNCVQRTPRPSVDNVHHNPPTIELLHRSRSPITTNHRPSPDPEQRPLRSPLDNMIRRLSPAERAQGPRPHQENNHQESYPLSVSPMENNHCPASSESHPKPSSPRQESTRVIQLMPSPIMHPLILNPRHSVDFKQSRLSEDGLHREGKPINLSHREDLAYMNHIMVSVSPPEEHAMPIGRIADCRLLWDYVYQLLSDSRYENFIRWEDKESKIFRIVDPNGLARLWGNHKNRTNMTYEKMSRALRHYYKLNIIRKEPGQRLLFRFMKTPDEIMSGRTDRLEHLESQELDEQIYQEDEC
Sequence of ELF4 (Q99607 whole entry): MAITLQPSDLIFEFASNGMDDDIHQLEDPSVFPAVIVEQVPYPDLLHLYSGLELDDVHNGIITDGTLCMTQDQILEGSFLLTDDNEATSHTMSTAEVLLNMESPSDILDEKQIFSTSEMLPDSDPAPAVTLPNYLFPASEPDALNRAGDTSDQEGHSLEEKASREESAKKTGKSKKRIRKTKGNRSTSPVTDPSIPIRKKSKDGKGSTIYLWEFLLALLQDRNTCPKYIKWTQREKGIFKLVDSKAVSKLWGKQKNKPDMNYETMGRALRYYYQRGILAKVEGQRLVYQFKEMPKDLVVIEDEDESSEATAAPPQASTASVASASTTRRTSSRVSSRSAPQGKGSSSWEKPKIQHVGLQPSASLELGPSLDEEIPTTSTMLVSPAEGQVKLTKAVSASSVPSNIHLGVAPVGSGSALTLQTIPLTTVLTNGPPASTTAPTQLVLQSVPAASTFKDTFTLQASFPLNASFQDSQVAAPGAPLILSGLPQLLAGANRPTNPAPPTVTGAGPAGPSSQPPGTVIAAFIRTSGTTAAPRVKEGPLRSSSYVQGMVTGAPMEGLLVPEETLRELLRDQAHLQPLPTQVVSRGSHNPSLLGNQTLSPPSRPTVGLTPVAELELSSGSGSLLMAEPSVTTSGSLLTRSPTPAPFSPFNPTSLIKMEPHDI

Question: Which results are given for TATTGT?
Answer: binding signal (FEV): 1.26 fold enrichment (6-mer frequency, TF over GST control); binding signal (ETV5): 1.33 fold enrichment (6-mer frequency, TF over GST control); binding signal (HSF1): 1.27 fold enrichment (6-mer frequency, TF over GST control); binding signal (SPIC): 1.45 fold enrichment (6-mer frequency, TF over GST control); binding signal (ELF4): 1.24 fold enrichment (6-mer frequency, TF over GST control); binding signal (ELK4): 1.36 fold enrichment (6-mer frequency, TF over GST control); binding signal (ETV2): 1.32 fold enrichment (6-mer frequency, TF over GST control); binding signal (ELF3): 1.23 fold enrichment (6-mer frequency, TF over GST control); binding signal (CRX): 1.47 fold enrichment (6-mer frequency, TF over GST control); binding signal (ETV1): 1.25 fold enrichment (6-mer frequency, TF over GST control); binding signal (ERF): 1.44 fold enrichment (6-mer frequency, TF over GST control); binding signal (ETV3L): 1.32 fold enrichment (6-mer frequency, TF over GST control); binding signal (ETS2): 1.37 fold enrichment (6-mer frequency, TF over GST control); binding signal (SPDEF): 1.3 fold enrichment (6-mer frequency, TF over GST control); binding signal (ETV7): 1.35 fold enrichment (6-mer frequency, TF over GST control); binding signal (ELF5): 1.23 fold enrichment (6-mer frequency, TF over GST control); binding signal (ETV3): 1.34 fold enrichment (6-mer frequency, TF over GST control); binding signal (ETV6): 1.33 fold enrichment (6-mer frequency, TF over GST control)

Source: paper PMC7862700, “An all-to-all approach to the identification of sequence-specific readers for epigenetic DNA modifications on cytosine”
